Measurements reported in the supplement of paper PMC3334620.
In all, about 33,000 sequences were measured (“E-score (-0.5 to 0.5)”: median about -0.0034, highest 2% from about 0.25 on). Only a selection was taken, and the highest values are over-represented in it overall.

Biological target: T1, Yap3 (UniProt P38749)
T1 sequence: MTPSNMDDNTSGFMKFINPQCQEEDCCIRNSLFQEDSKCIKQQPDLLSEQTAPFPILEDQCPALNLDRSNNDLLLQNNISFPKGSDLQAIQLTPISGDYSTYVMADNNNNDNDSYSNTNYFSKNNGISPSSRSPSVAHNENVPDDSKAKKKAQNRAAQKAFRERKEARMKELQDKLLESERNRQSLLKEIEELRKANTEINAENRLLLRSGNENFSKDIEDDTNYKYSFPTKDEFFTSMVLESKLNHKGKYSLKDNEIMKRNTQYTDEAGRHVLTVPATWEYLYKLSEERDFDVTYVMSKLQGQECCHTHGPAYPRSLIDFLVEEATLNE
Test: PBM E-score (8-mer binding enrichment) (E-score (-0.5 to 0.5)); higher = stronger / more preferred TF binding
Conditions: protein concentration: 100 nM; construct: GST-full length
Description: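 Universal 'all 10-mer' protein binding microarrays (Agilent AMADID 015681) probed with GST-tagged S. cerevisiae TFs (full-length or DBD) made by in vitro transcription/translation (PURExpress), about 100-200 nM. Bound TF was detected with fluorescent anti-GST. Each ungapped 8-mer (which stands for itself and its reverse complement) is scored by the PBM enrichment score (E-score), a modified Wilcoxon-Mann-Whitney statistic from -0.5 to +0.5, computed with the Universal PBM Analysis Suite. Scale: above 0.35 generally sequence-specific binding.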

Sequence	PBM E-score
CCGCCTGC	-0.278
ATTACCAA	0.271
AAATATTC	0.162
AGTGGCCG	-0.119
CAAGAACA	-0.0451
CCTGCATC	-0.0897
AGAACAAA	0.291
AACAATAA	0.179
GATTAGTA	0.218
TAATAAGA	0.136
ACAAGGGG	-0.193
AGTAATGC	0.13
ATGCGAAA	0.13
AGATTACC	0.155
CCTGGTGC	-0.102
AGAGAGGA	-0.261
AAACGGAG	0.0915
CCGTGAGA	-0.162
TTATGAAA	0.204
ATCTAGAT	-0.0211
ACCACTCG	0.0759
CAGGTTAC	0.0255
AAAATTTA	0.0414
ACGATTAA	0.0578
TAAAATAA	0.0792

Sequence	PBM E-score
CTACGTTA	0.0868
ACGCTGAA	-0.00885
AAATTAGA	0.201
CCAACCGG	-0.193
GACTCGTA	-0.126
GAAATACA	0.0912
AATATCTC	0.263
AATATGTC	0.111
AACGGCGG	-0.208
TTAAAGAA	0.19
ATGCTACC	0.0357
ATATGGAG	0.264
ATTGCAAT	0.283
AGGAATAA	0.156
GAACTCGC	0.0628
CTCATTAA	0.0548
CATTTGAC	0.0765
AAAAAATA	0.287
CTGATCGA	-0.239
CGAGGCGC	-0.0513
ATTTTCTC	0.0752
ATCGTTTA	0.135
GAACCCGA	-0.121
ACAATACA	0.0763
ATTAGATG	0.261

Sequence	PBM E-score
ACAAAGTG	0.0611
AATGAGAC	-0.0964
ACATCTTC	0.0249
ATACTAAA	0.188
CAAATATG	0.131
TATGGTCA	0.0184
CTAATCAA	0.219
TATTAATA	0.301
AGTCGACA	0.0995
AGACGCCG	-0.0447
AATCGACT	-0.0232
AGTTTATA	0.205
CGACTCCG	-0.24
ATATATGA	0.185
CCGATCAG	-0.00295
CATTAATA	0.193
ATGTAAGG	0.129
AGCGCGCA	0.24
TATAAAAA	0.265
AATTAGTC	0.303
CGTACAAA	0.108
GCAAGTCC	-0.203
CCTACACG	-0.251
GCCAGGCA	-0.12
ATTACGCG	0.311

Sequence	PBM E-score
AAAATACG	0.234
ACACCACC	-0.209
ATTTTCCG	0.325
CGAATTTC	0.298
AACGCGCT	-0.012
CTTGAATA	0.113
AGTGAAGG	0.0123
CAGGAAGC	0.00172
AATTATAC	0.26
ATTAATCG	0.191
ATTTTCAG	0.286
ATTATCGC	0.304
ATATTAGA	0.175
AATGTGAC	0.145
AGAATTTG	0.107
GCGCGCGC	0.29
AATGCAAG	0.0231
CCGCGCGA	0.0991
CCACCAAC	0.0331
GAAGACGC	-0.0463
ATACCATA	0.241
GTCCCGGA	-0.103
ACGTAATG	0.354
AAGAACAC	0.147
AATTCGCC	0.125

Sequence	PBM E-score
CATATTAG	0.184
AGTGCTCG	-0.11
CAACGATA	0.0838
ACTTTATA	0.259
GATACACC	0.161
ATTTAATA	0.302
ACCTATTA	0.11
AGTTAATC	0.0976
CACCACGG	-0.366
ATACCTAT	0.124
CAAATTAA	0.155
CTCGGAAA	0.0289
TATATAAA	0.274
GACAAGAA	0.127
CTTCATTA	0.242
AATAGCCG	0.0258
AAAAGGGG	-0.187
AATCAATC	0.139
TAAATAGA	-0.0374
CAGGTGGG	-0.0568
ATTAAATC	0.211
ATGGGTAG	-0.0623
GTGCAGCA	-0.204
ATGGTATC	0.175
AAACATAG	-0.0382

Sequence	PBM E-score
ATTATTAA	0.378
AGCACGCC	-0.157
GCTAATTA	0.279
AATAGCGA	0.24
AATAATGA	0.0556
CCCCCTAA	-0.291
ACAATCCA	0.287
CCTCAGGA	-0.184
ATAAATTC	0.153
AAATGATC	-0.129
TCGCGTAA	0.302
TAATATAA	0.344
ATATCATG	0.101
AAGTGTTA	0.112
AATAGTTA	0.0935
AAATTGGT	0.244
AAATTACC	0.235
AAATAATC	0.0637
AAGAGAGC	-0.218
AGTAGCCA	-0.141
GTATTATA	0.329
AATGCATA	0.0923
ATAATAGA	0.184
CTACTTCA	-0.0894
ATGTGTTA	0.2

Sequence	PBM E-score
AGTCGCAC	-0.233
AAAATTTT	0.246
GTGTCGAA	-0.0549
AGCTACTA	0.0917
CTATGATA	0.0744
CCCCACTA	-0.135
ATACATTA	0.266
GCAAAACC	-0.0668
ACTTATTA	0.263
ATAATTAA	0.259
AACGGATA	0.255
AATGCAGT	0.0696
GCGTATTA	0.148
AAAATATG	0.256
GCACGTAA	0.0393
ATAGAGCA	0.0256
AAATCCAT	0.29
GAAATGAC	0.259
AAATTAAA	0.319
TCTGGCCA	-0.0631
AGTTAATA	0.264
CGACCCAC	-0.219
GGCGAAAC	0.0862
GGAAAGCA	0.018
AGCACACT	0.0288
